# Measurements reported in PubChem BioAssay (EPA / NIEHS).
# Results filed as inconclusive are left out. The source made the active and inactive calls. Rule for the calls, unless noted: active = hit-call score of the fitted dose curve at least 0.9, where 1 is the maximum; inactive = score below 0.9.
# Key:
# [1] = ACEA_ER_80hr: ACEA Biosciences xCELLigence Real-Time Cell Analysis on Estrogen Receptor Agonism for Proliferation (AID 2282667; active = hit-call score of the fitted dose curve at least 0.9, where 1 is the maximum); details: T47D proliferation, impedance (xCELLigence), 80 h
# Procedure, shortened: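 Cell-growth kinetics were measured by impedance in T47D cells treated continuously with compound (top 100 uM final, 1:4 steps, 8 points). Activity at 80 h was scored as signal gain over the DMSO baseline.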
# [2] = ATG_CRE_CIS: Attagene CIS-FACTORIAL HepG2 Assay for human cAMP Responsive Element (CRE) binding protein 3 (AID 2282926); details: HepG2 CRE cis-reporter, Attagene multiplexed mRNA; actives raise or lower the signal
# Procedure, shortened: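 Cells carrying cis-regulated reporter constructs respond through their own endogenous factors. After 24 h treatment, RNA is reverse-transcribed, amplified, labelled and sized by capillary electrophoresis; up- and down-regulation are both scored against vehicle.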
# [3] = target: CCAAT/enhancer-binding protein beta (Homo sapiens) (UniProt P17676); assay: ATG_C_EBP_CIS: Attagene CIS-FACTORIAL HepG2 Assay for human CCAAT/Enhancer Binding Protein (C/EBP) beta (AID 2282927); details: HepG2 Attagene cis-factorial transcription factor reporter; actives raise or lower the signal
# Procedure, shortened: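 Following a 24 h incubation with test chemical, transfected HepG2 cells yielded RNA whose reporter transcripts were quantified by RT-PCR and fluorescent capillary electrophoresis, with DMSO serving as baseline for bidirectional fitting.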
# [4] = ATG_CMV_CIS: Attagene CIS-FACTORIAL HepG2 Assay for human CMV (Internal Marker) (AID 2282928); details: HepG2 CMV promoter reporter, transcription factor profiling; actives raise or lower the signal;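 note: endpoint acts as a background internal control marker rather than a target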
# Procedure, shortened: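 Bidirectional fits against DMSO are applied to reporter mRNA, read by RT-PCR with capillary electrophoresis, from HepG2 cells exposed 24 h. The endpoint serves as an internal CMV background marker within the cis-factorial reporter panel.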
# [5] = ATG_DR4_LXR_CIS: Attagene CIS-FACTORIAL HepG2 Assay for human Liver X Receptor (LXR), DR4 submotif (AID 2282929); details: HepG2 Attagene DR4 cis-reporter, mRNA transcription; actives raise or lower the signal
# Procedure, shortened: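 Total RNA from 24 h-treated, MRTU-transfected HepG2 cells underwent reverse transcription, PCR, fluorescent primer extension and restriction digestion before capillary electrophoresis. Both increases and decreases in reporter signal were fitted against DMSO.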
# [6] = target: Aryl hydrocarbon receptor (Homo sapiens) (UniProt P35869); assay: ATG_Ahr_CIS: Attagene CIS-FACTORIAL HepG2 Assay for human Aryl Hydrocarbon Receptor (Ahr) (AID 2282930); details: HepG2 AhR cis-factorial reporter transcription; actives raise or lower the signal
# Procedure, shortened: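 Values derive from bidirectional fitting against DMSO negative control. Underlying signal: cis-element reporter mRNA in transiently transfected HepG2, harvested 24 h post-dose and measured by RT-PCR plus capillary electrophoresis.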
# [7] = ATG_AP_1_CIS: Attagene CIS-FACTORIAL HepG2 Assay for human Activator Protein 1 (AP-1) (AID 2282931); details: HepG2 Attagene cis-factorial AP-1 reporter mRNA; actives raise or lower the signal
# Procedure, shortened: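 HepG2, transient cis-reporter transfection; 24 h; readout RT-PCR/CE fluorescence; DMSO baseline, gain and loss fitted.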
# [8] = ATG_AP_2_CIS: Attagene CIS-FACTORIAL HepG2 Assay for human Activator Protein 2 (AP-2) (AID 2282932); details: HepG2 AP-2 cis-reporter, Attagene transcription factor profiling; actives raise or lower the signal
# Procedure, shortened: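 Assay in transfected HepG2 with promoter-regulated reporters, 24 h incubation after dosing. Signal is reporter mRNA fluorescence (RT-PCR, capillary electrophoresis), analysed for both increases and decreases relative to DMSO controls.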
# [9] = ATG_BRE_CIS: Attagene CIS-FACTORIAL HepG2 Assay for human Bone Morphogenetic Protein (BMP) Response Element (BRE) (AID 2282933); details: HepG2 BMP response element reporter, Attagene transcription factor profiling; actives raise or lower the signal
# Procedure, shortened: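 HepG2 cells transiently transfected with multiplexed cis-element reporter units were dosed with chemical for 24 h. Reporter mRNA was measured by RT-PCR with fluorescent labelling, HpaI digestion and capillary electrophoresis; bidirectional fitting relative to DMSO.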
# [10] = target: Retinoic acid receptor alpha (Homo sapiens) (UniProt P10276); assay: ATG_DR5_RAR_CIS: Attagene CIS-FACTORIAL HepG2 Assay for human Retinoic Acid Receptor Alpha (RARE), DR5 submotif (AID 2282934); details: HepG2 Attagene cis-factorial RARE DR5 reporter, mRNA; actives raise or lower the signal
# Procedure, shortened: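 Endpoint fitted in both directions relative to DMSO as negative control. It reflects DR5 cis-element reporter mRNA induction in transiently transfected HepG2 cells, measured 24 h after dosing through RT-PCR and fluorescent capillary electrophoresis.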
# [11] = target: Transcription factor E2F1 (Homo sapiens) (UniProt Q01094); assay: ATG_E2F_CIS: Attagene CIS-FACTORIAL HepG2 Assay for human E2F Transcription Factor 1 (AID 2282935); details: HepG2 Attagene cis-reporter, E2F reporter RNA transcripts; actives raise or lower the signal
# Procedure, shortened: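 In this cis-factorial format, endogenous factor activity drives transfected reporters in HepG2; transcripts collected at 24 h are quantified by fluorescence after RT-PCR and capillary separation.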
# [12] = ATG_E_Box_CIS: Attagene CIS-FACTORIAL HepG2 Assay for human Enhancer Box (E-box) (AID 2282936); details: HepG2 E-box cis-reporter transcription, actives raise or lower the signal
# Procedure, shortened: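 Measured 24 h post-dosing in HepG2 cells transfected with multiple cis-regulated reporter units, signal being reporter mRNA induction detected by fluorescent RT-PCR with capillary electrophoresis; gain or loss fitted against DMSO.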
# [13] = ATG_M_61_CIS: Attagene CIS-FACTORIAL HepG2 Assay for M61 Transcription Factor (Internal Marker) (AID 2282937); details: HepG2 Attagene CIS-FACTORIAL M61 internal marker reporter; actives raise or lower the signal
# Procedure, shortened: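 Transfect HepG2 with MRTUs; dose 24 h; isolate RNA; reverse-transcribe with DNase I treatment; PCR-amplify, FAM-label and cut with HpaI for 2 h at 37 C; resolve by CE. Bidirectional fitting against DMSO.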
# [14] = ATG_EGR_CIS: Attagene CIS-FACTORIAL HepG2 Assay for human Early Growth Response 1 (EGR1) (AID 2282938); details: HepG2 Attagene CIS-FACTORIAL EGR reporter mRNA; actives raise or lower the signal
# Procedure, shortened: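 After a 24 h treatment of transiently transfected HepG2 cells, total RNA was reverse-transcribed and reporter sequences PCR-amplified, labelled and run on capillary electrophoresis. Reporters sit under cis-regulatory promoters sensing endogenous factors.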
# [15] = ATG_M_19_CIS: Attagene CIS-FACTORIAL HepG2 Assay for M19 Transcription Factor (Internal Marker) (AID 2282939); details: HepG2 Attagene CIS-FACTORIAL M19 internal marker reporter; actives raise or lower the signal
# Procedure, shortened: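 HepG2 cells transiently transfected with cis-regulated multiple reporter transcription units were dosed for 24 h; reporter mRNA was quantified by RT-PCR, 6-FAM primer-extension labelling, HpaI digestion and capillary electrophoresis, with bidirectional fitting against DMSO baseline.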
# [16] = ATG_ERE_CIS: Attagene CIS-FACTORIAL HepG2 Assay for Estrogen Response Element (ERE) (AID 2282940); details: HepG2 ERE cis-reporter, Attagene RNA transcript; actives raise or lower the signal
# Procedure, shortened: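 HepG2 cells transiently transfected with cis-promoter-driven multiplexed reporter transcription units report endogenous TF activity. After 24 h compound exposure, reporter mRNA is quantified by RT-PCR with capillary electrophoresis fluorescence; bidirectional fitting versus DMSO baseline.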
# [17] = ATG_Ets_CIS: Attagene CIS-FACTORIAL HepG2 Assay for human Erythroblast Transformation Specific (ETS) (AID 2282941); details: HepG2 ETS cis-reporter transcription, actives raise or lower the signal
# Procedure, shortened: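 Endogenous transcription factor activity read as reporter mRNA via RT-PCR and capillary electrophoresis, with gain or loss fitted bidirectionally against DMSO. Human HepG2 liver cells, transiently transfected CIS reporter constructs, 24 h exposure.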
# [18] = target: Hepatocyte nuclear factor 3-beta (Homo sapiens) (UniProt Q9Y261); assay: ATG_FoxA2_CIS: Attagene CIS-FACTORIAL HepG2 Assay for human Forkhead box A2 (FOXA2) (AID 2282942); details: HepG2 cis-reporter transcription factor activity, 24 h; actives raise or lower the signal
# Procedure, shortened: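 24 h dosing of HepG2 bearing cis-reporter constructs; mRNA readout by RT-PCR/CE fluorescence; bidirectional fit, DMSO baseline.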
# [19] = ATG_FoxO_CIS: Attagene CIS-FACTORIAL HepG2 Assay for human Forkhead box O (FoxO) (AID 2282943); details: HepG2 Attagene cis-reporter, FoxO element, mRNA; actives raise or lower the signal
# Procedure, shortened: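 Values reflect reporter mRNA induction or loss in HepG2 cells 24 h post-dosing, fitted bidirectionally with DMSO as negative control and baseline. Detection used RT-PCR and fluorescence capillary electrophoresis.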
# [20] = ATG_GATA_CIS: Attagene CIS-FACTORIAL HepG2 Assay for human GATA Binding Protein (AID 2282944); details: HepG2 GATA cis-element reporter, Attagene multiplex mRNA; actives raise or lower the signal
# Procedure, shortened: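 HepG2 cells transiently transfected with multiplexed cis-element reporter units reflecting endogenous transcription factor activity; reporter mRNA measured after 24 h dosing by RT-PCR, 6-FAM labeling, HpaI digestion and capillary electrophoresis. Bidirectional fitting versus DMSO baseline.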
# Aryl hydrocarbon receptor (Homo sapiens), sequence (P35869 whole entry, looked up): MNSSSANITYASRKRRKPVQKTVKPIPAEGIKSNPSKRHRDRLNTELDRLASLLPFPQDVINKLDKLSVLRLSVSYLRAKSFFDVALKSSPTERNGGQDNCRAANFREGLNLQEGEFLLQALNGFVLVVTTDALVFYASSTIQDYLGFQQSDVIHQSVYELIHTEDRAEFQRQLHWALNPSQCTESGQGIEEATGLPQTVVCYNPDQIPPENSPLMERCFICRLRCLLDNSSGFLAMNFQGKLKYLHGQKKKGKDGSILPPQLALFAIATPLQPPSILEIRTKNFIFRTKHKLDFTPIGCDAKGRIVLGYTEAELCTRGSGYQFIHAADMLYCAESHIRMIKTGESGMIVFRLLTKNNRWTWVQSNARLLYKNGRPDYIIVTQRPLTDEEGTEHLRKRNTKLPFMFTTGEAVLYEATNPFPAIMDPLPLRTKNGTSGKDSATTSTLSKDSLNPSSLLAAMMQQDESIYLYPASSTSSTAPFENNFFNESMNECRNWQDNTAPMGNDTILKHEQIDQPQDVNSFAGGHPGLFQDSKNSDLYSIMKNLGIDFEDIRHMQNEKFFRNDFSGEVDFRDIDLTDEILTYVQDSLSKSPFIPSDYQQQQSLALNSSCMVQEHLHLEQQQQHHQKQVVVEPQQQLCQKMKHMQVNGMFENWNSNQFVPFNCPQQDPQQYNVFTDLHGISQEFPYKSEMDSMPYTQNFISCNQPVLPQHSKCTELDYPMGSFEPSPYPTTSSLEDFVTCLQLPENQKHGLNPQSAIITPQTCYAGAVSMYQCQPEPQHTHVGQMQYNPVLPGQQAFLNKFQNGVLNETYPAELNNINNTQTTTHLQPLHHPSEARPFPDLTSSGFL
# Transcription factor E2F1 (Homo sapiens), sequence (Q01094 whole entry, looked up): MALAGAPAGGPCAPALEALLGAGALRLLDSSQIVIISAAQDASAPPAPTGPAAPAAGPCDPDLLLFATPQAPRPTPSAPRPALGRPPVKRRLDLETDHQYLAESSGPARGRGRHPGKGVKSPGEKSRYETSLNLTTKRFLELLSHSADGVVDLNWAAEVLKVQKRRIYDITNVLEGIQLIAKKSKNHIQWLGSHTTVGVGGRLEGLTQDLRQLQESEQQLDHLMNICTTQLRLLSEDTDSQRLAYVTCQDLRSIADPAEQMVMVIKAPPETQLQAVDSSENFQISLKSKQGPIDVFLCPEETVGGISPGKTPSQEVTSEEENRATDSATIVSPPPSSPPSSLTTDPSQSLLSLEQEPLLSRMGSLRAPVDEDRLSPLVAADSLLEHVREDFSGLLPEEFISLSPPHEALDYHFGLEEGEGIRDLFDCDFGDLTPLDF
# Retinoic acid receptor alpha (Homo sapiens), sequence (P10276 whole entry, looked up): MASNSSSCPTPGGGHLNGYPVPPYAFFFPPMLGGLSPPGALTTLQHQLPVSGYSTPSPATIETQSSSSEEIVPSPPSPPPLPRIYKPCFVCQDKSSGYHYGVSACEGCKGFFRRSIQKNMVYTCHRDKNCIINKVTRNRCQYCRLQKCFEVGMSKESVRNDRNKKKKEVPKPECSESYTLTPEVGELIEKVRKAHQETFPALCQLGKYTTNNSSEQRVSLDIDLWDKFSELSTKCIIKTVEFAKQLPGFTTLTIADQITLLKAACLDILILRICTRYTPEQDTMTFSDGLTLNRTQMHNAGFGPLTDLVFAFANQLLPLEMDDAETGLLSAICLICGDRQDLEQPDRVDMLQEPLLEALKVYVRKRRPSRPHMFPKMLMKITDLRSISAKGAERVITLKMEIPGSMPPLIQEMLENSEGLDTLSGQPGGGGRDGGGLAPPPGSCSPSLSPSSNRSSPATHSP
# CCAAT/enhancer-binding protein beta (Homo sapiens), sequence (P17676 whole entry, looked up): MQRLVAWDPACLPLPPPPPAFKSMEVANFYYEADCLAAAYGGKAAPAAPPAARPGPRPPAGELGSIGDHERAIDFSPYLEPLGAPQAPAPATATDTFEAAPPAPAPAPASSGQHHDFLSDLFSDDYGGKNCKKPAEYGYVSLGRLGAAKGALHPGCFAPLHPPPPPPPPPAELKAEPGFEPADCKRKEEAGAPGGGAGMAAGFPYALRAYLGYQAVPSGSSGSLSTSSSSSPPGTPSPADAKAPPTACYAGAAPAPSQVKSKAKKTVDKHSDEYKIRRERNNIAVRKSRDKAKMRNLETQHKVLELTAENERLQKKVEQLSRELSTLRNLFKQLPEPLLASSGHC
# Hepatocyte nuclear factor 3-beta (Homo sapiens), sequence (Q9Y261 whole entry, looked up): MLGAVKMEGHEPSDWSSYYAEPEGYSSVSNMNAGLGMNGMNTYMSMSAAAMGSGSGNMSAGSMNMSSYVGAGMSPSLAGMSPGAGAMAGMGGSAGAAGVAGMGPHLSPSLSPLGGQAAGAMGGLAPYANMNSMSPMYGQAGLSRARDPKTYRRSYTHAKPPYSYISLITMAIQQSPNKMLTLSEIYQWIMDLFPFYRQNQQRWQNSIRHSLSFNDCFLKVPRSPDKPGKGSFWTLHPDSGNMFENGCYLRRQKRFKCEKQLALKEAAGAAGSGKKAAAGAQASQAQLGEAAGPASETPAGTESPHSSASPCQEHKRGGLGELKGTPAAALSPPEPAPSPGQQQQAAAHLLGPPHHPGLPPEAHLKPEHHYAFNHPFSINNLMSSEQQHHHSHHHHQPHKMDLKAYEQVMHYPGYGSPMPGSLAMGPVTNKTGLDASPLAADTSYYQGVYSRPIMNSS
smiles,measurement,setting,value
C[N+](C)(C)CCCNS(=O)(=O)C(F)(F)C(F)(F)C(F)(F)C(F)(F)C(F)(F)C(F)(F)C(F)(F)C(F)(F)F,outcome,[1],inactive
same,outcome,[2],inactive
same,outcome,[3],inactive
same,AC50,[4],55.4 µM (active)
same,outcome,[5],inactive
same,outcome,[6],inactive
same,outcome,[7],inactive
same,outcome,[8],inactive
same,outcome,[9],inactive
same,outcome,[10],inactive
same,outcome,[11],inactive
same,outcome,[12],inactive
same,outcome,[13],inactive
same,outcome,[14],inactive
same,outcome,[15],inactive
same,outcome,[16],inactive
same,outcome,[17],inactive
same,outcome,[18],inactive
same,outcome,[19],inactive
same,outcome,[20],inactive
CN(C)Cc1cc(CN(C)C)c(O)c(CN(C)C)c1,outcome,[1],inactive
same,outcome,[2],inactive
same,outcome,[3],inactive
same,outcome,[4],inactive
same,outcome,[5],inactive
same,outcome,[6],inactive
same,outcome,[7],inactive
same,outcome,[8],inactive
same,outcome,[9],inactive
same,outcome,[10],inactive
same,outcome,[11],inactive
same,outcome,[12],inactive
same,outcome,[13],inactive
same,outcome,[14],inactive
same,outcome,[15],inactive
same,outcome,[16],inactive
same,outcome,[17],inactive
same,outcome,[18],inactive
same,outcome,[19],inactive
same,outcome,[20],inactive
C=CCNCC=C,outcome,[1],inactive
same,outcome,[2],inactive
same,outcome,[3],inactive
same,outcome,[4],inactive
same,outcome,[5],inactive
same,outcome,[6],inactive
same,outcome,[7],inactive
same,outcome,[8],inactive
same,outcome,[9],inactive
same,outcome,[10],inactive
same,outcome,[11],inactive
same,outcome,[12],inactive
same,outcome,[13],inactive
same,outcome,[14],inactive
same,outcome,[15],inactive
same,outcome,[16],inactive
same,outcome,[17],inactive
same,outcome,[18],inactive
same,outcome,[19],inactive
same,outcome,[20],inactive
CCCCc1ccc(Cl)cc1,outcome,[1],inactive
same,outcome,[2],inactive
same,outcome,[3],inactive
same,outcome,[4],inactive
same,outcome,[5],inactive
same,outcome,[6],inactive
same,outcome,[7],inactive
same,outcome,[8],inactive
same,outcome,[9],inactive
same,outcome,[10],inactive
same,outcome,[11],inactive
same,outcome,[12],inactive
same,outcome,[13],inactive
same,outcome,[14],inactive
same,outcome,[15],inactive
same,outcome,[16],inactive
same,outcome,[17],inactive
same,outcome,[18],inactive
same,outcome,[19],inactive
same,outcome,[20],inactive
O=C(O)C1CCC(C(=O)O)CC1 (stereo not given),outcome,[1],inactive
same,outcome,[2],inactive
same,outcome,[3],inactive
same,outcome,[4],inactive
same,outcome,[5],inactive
same,outcome,[6],inactive
same,outcome,[7],inactive
same,outcome,[8],inactive
same,outcome,[9],inactive
same,outcome,[10],inactive
same,outcome,[11],inactive
same,outcome,[12],inactive
same,outcome,[13],inactive
same,outcome,[14],inactive
same,outcome,[15],inactive
same,outcome,[16],inactive
same,outcome,[17],inactive
same,outcome,[18],inactive
same,outcome,[19],inactive
same,outcome,[20],inactive
Nc1nc(N)nc(-c2ccccc2)n1,outcome,[1],inactive
same,outcome,[2],inactive
same,outcome,[3],inactive
same,outcome,[4],inactive
same,outcome,[5],inactive
same,outcome,[6],inactive
same,outcome,[7],inactive
same,outcome,[8],inactive
same,outcome,[9],inactive
same,outcome,[10],inactive
same,outcome,[11],inactive
same,outcome,[12],inactive
same,outcome,[13],inactive
same,outcome,[14],inactive
same,outcome,[15],inactive
same,outcome,[16],inactive
same,outcome,[17],inactive
same,outcome,[18],inactive
same,outcome,[19],inactive
same,outcome,[20],inactive
COc1ccc(C(=O)c2ccccc2)c(O)c1,outcome,[1],inactive
same,outcome,[2],inactive
same,outcome,[3],inactive
same,AC50,[4],79.6 µM (active)
same,AC50,[5],115 µM (active)
same,outcome,[6],inactive
same,AC50,[7],168 µM (active)
same,outcome,[8],inactive
same,AC50,[9],158 µM (active)
same,outcome,[10],inactive
same,outcome,[11],inactive
same,outcome,[12],inactive
same,outcome,[13],inactive
same,AC50,[14],85.1 µM (active)
same,outcome,[15],inactive
same,AC50,[16],5.69 µM (active)
same,outcome,[17],inactive
same,outcome,[18],inactive
same,outcome,[19],inactive
same,outcome,[20],inactive
